# High-throughput results from PubChem BioAssay.
# Shown are actives, neighbours in structure and some others; about 7.9% of the full set was active somewhere.
# Lassa entry inh: inhibitors of Lassa virus binding or cell entry; Lassa virus pseudotype entry inhibition, cell reporter; Potency, µM (series often up to 37.9 µM), for inactives: at the highest dose activity change, negative = inhibition, hits mostly inhibitors; 300,000 tested, 1.2% active; calls by dose curve; tested in HEK293 cells; further: potency means the concentration at half of the fitted maximal effect; on the % scale 0 is the no-effect control and ±100 the full control effect; nearly all actives have a fitted effect of over 50% in size
# MARV entry inh: blocks Marburg virus binding to or entry into cells; Marburg virus pseudotyped entry inhibition, cell reporter; Potency, µM (series often up to 37.8 µM), without a hit: at the top dose activity change, negative = inhibition, usual class: inhibitors; AID 540276; 300,000 tested, 1.8% active; calls by dose curve; tested in HEK293 cells; further: potency means the concentration at half of the fitted maximal effect; on the % scale 0 is the no-effect control and ±100 the full control effect
# HCMV antiviral: inhibitors of human cytomegalovirus; HFF cells, HCMV-luciferase reporter, 72 h; stronger effect = lower value; activity change, negative = inhibition, % at 57.5 µM; 410,000 tested, 4.5% active; AID 1259415; in the data active means activity change below about -60%; inconclusive means no clear call, values can overlap the other calls; inactive means above about -39%; further: on the % scale 0 is the no-effect control and ±100 the full control effect
#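 Cell-based, HFFs, 1000 cells/well, 16 h 37C; cpds in DMSO + HCMV-luc, MOI 1 PFU/cell; 72 h 37C; OneGlo luminescence after 5 min RT; norm. to buffer vs Salinomycin 10uM.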
# HCV inhibitor: HCV inhibition. Huh7.5.1 HCVcc-Cre infection, luciferase reporter, 44 h. Potency, µM (doses to about 41.8 µM), inactives show at the highest dose activity change, negative = inhibition, hits mostly inhibitors. 340,000 tested, 3.4% active; further: potency means the concentration at half of the fitted maximal effect; on the % scale 0 is the no-effect control and ±100 the full control effect
#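 Infectious HCVcc-Cre (~0.5 moi) was added to cells just after compound, with cells seeded 4 h earlier at 1,000 per well. Luciferase activity after 44 h culture reported infection; substrate was incubated 15 min at room temperature before reading.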
# FMDV antiviral: foot and mouth disease virus antiviral activity; FMDV antiviral cell-based qHTS; Potency, µM (top dose mostly 57.9 µM), for inactives: at the highest dose activity change, negative = inhibition, most hits filed as inhibitors; 410,000 tested, 1.2% active; AID 1159524; calls by dose curve; tested in HEK293T cells; further: read-out not given here; potency means the concentration at half of the fitted maximal effect; on the % scale 0 is the no-effect control and ±100 the full control effect; nearly all actives have a fitted effect of over 45% in size
# G2M arrest HeLa: inducers of G2/M cell cycle arrest in HeLa cells; HeLa cell cycle G2/M arrest, Hoechst DNA content imaging; 25 tested, 60% active; Potency, µM, actives largely listed as inhibitors; shares compounds with MARV entry inh
# WI-38 tox: WI-38 cytotoxicity of perinucleolar compartment inhibitors | AID 2729 | WI-38 normal lung fibroblasts, ATPLite luminescence ATP viability, 24 h | shares compounds with MARV entry inh | Potency, µM (highest dose often 46.1 µM), without a hit: at the highest dose activity change, negative = cytotoxicity, usual class: inhibitors | 120 tested, under 10 active
# PNC inh conf: confirmation of perinucleolar compartment assembly inhibitors | shares compounds with MARV entry inh | PC3M PTB-GFP, PNC prevalence imaging, 16 h | Potency, µM (top dose mostly 46.1 µM), without a hit: top-dose activity, negative = PNC inhibition, actives largely listed as inhibitors | 120 tested, 50% active | AID 2730
# PC3M casp3-7: PC3M caspase 3/7 activation by PNC inhibitor hits. PC3M-GFP caspase 3/7 activation, luminescence, 24 h. 120 tested, under 10 active. activity change, positive = activation, % at 46.1 µM. shares compounds with MARV entry inh
# The depositor's hits bear a star; u = inconclusive; x = no result shown; ! = a repeat was not active; [ ] = another dose, or the depositor's remark. Unless noted, the call rests on the fitted dose curve; in most records, active means well fitted curve in the direction sought with a large enough effect; inconclusive means small, poorly fitted or top-dose-only effect, or another doubt; inactive means no such curve, though single readings can be large; an effect the other way counts as inactive or inconclusive.
SMILES,Lassa entry inh,MARV entry inh,HCMV antiviral,HCV inhibitor,FMDV antiviral,WI-38 tox,PNC inh conf,PC3M casp3-7,others
O=C(NC1CCCC1)c1cn(C2CCN(Cc3cccc4cccnc34)CC2)nn1,x,x,x,x,-7.4%,x,x,x,
CCN(CC)c1ccc(N=Cc2ccccc2[N+](=O)[O-])cc1,u,u,-3.9,u,3.6%,-20.1%,-8.1%,-7.5,
CN1c2ccccc2C(C)(C)C12CC(c1ccc(Cl)c(S(=O)(=O)N3CCCC3)c1)=NO2 (stereo not drawn),-9.0%,22.3%,x,4.5%,x,8.8%,3.98µM*,-7.4,
CCCCn1c(SCC(=O)c2ccccc2)nc2c(sc3ccccc32)c1=O,5.5%[46.1 µM],x,-3.0,x,-18.5%,x,x,x,
N=c1c2c(-c3ccccc3)c(-c3ccccc3)n(Cc3ccco3)c2ncn1CCCn1ccnc1,11.2µM*,3.55µM*,-97.5*,u,u,-18.8%,25.1µM*,-6.0,
CCOc1ccc(NC(=O)c2ccc(CNc3c(N4CCCC4)c(=O)c3=O)cc2)cc1,x,x,-17.9,-12.1%,22.9%,x,x,x,
C/C=C\c1ccccc1OCc1ccc(C(=O)O)o1,x,11.4%[46.1 µM],x,x,x,x,x,x,
COc1cc(OC)cc(C(=O)NCC2Cc3cccc(-c4nc(C)cnc4C)c3O2)c1 (stereo not drawn),x,x,x,x,-12.1%,x,x,x,
CCOC(=O)c1sc(NC(=S)NC(=O)c2ccccc2)nc1C,x,x,140.9,10.0%,61.7%,x,x,x,
Cc1ccc(-c2nnc3c4ccccc4c(C)nn23)cc1NC(=O)c1ccccc1,2.0%[46.1 µM],-0.7%[46.1 µM],37.6,x,-8.0%,x,x,x,
COc1cc2c(c(OC)c1OC)-c1ccc(OC)c(=O)cc1[C@@H](NC(C)=O)CC2,u,u,-89.2*,9.5%,-2.6%,x,x,x,G2M arrest HeLa=0.02*
CCc1ccc(S(=O)(=O)/N=C2/C=C(Sc3ncn[nH]3)C(=O)c3ccccc32)cc1,12.6µM*,u,x,2.82µM*,31.6µM*,u,28.2µM*,0.3,
CCOc1cnc(-c2ccc(Cl)cc2)o1,17.6%,u,-10.2,4.1%,39.6%,x,x,x,
COc1cccc(-n2cc(C(=O)NCc3ccc(C)cc3)c3ccccc3c2=O)c1,9.7%[46.1 µM],x,-34.7,x,-0.9%,x,x,x,
CCOc1ccc(NC(=O)Cn2c(C)cc3ccccc3c2=O)cc1,-0.5%[46.1 µM],u,9.6,x,-13.3%,x,x,x,
COc1ccc([C@H]2/C=C\CN(C(=O)c3ccc(C)cc3)[C@@H](C)C(=O)N2Cc2ccc(F)cc2)cc1,x,x,-14.7,u,-6.9%,x,x,x,
COC(=O)Nc1nc2ccc(C(=O)c3cccs3)cc2[nH]1,u,0.159µM*!,-75.3*,-8.2%,19.6%,x,x,x,G2M arrest HeLa=0.0708*
CCCCN(C)C(=O)C1CCCN(c2ncnc3onc(C)c23)C1 (stereo not drawn),0.4%[46.1 µM],x,-36.2,x,u,x,x,x,
CC(/C=C/c1ccccc1)=N/NC(=O)c1cc([N+](=O)[O-])cc([N+](=O)[O-])c1,u,u,69.3,-28.0%,0.0%,-19.9%,u,-2.1,
Cc1c(NC(=O)COC(=O)c2cc(-c3ccc(-c4ccccc4)cc3)nc3ccccc23)c(=O)n(-c2ccccc2)n1C,0.891µM*,0.581µM*,-97.2*,-25.1%,-25.4%,7.94µM*,2µM*,-20.0,
CC(C)c1cccc(-c2nc3c(Nc4ccccc4)nccc3[nH]2)c1,x,x,-17.3,x,x,x,x,x,
COc1ccc(N2CCN(S(=O)(=O)c3ccc4c(c3)CC(C)N4C(=O)C3CC3)CC2)cc1 (stereo not drawn),-2.1%[46.1 µM],11.6%[46.1 µM],u,u,-22.2%,x,x,x,
COc1ccc(CC(=O)Nc2ccccc2NC(=O)Cc2ccc(OC)cc2)cc1,x,x,29.5,-11.6%,-2.4%,x,x,x,
CCOC(=O)c1c(NC(=O)c2c(-c3ccccc3)noc2C)sc(C)c1-c1ccccc1,u,0.126µM*,-102.2*,7.08µM*,u,2.4%,1.58µM*,-3.2,
O=C1C2CCCN2C(c2ccc(F)cc2)N1c1ccc(Cl)cc1 (stereo not drawn),x,x,-77.1*,-9.9%,1.4%,-20.5%,15.8µM*,-3.3,
SMILES,Lassa entry inh,MARV entry inh,HCMV antiviral,HCV inhibitor,FMDV antiviral,WI-38 tox,PNC inh conf,PC3M casp3-7,others
Cc1cc(C)cc(N2C(=O)N(Cc3cccc(F)c3)c3ccccc3S2(=O)=O)c1,-17.1%[46.1 µM],x,-5.3,x,-16.7%,x,x,x,
CCN(CC)C(=S)SSC(=S)N(CC)CC,2.91µM*,3.55µM*,-14.6,x,-12.0%,u,u,1.3,
NCCOB(c1ccccc1)c1ccccc1,x,x,x,x,30.4%,x,x,x,
O=S(=O)(Nc1cc(Sc2cccc3cccnc23)c(O)c2ccccc12)c1ccc(F)cc1,11.2µM*,6.51µM*,-100.0*,11.2µM*,12.6µM*,u,u,u,
O=C(NCC1(N2CCCCC2)CCCCC1)c1ccc(-n2cc(NC(=O)c3cccnc3)cn2)cc1,x,x,x,x,-9.6%,x,x,x,
CCC(=O)N1CCc2cc(Br)cc(S(=O)(=O)N3CCCC(C(=O)Nc4ccc(C)c(F)c4)C3)c21 (stereo not drawn),-25.1%[46.1 µM],u,-30.2,x,-8.7%,x,x,x,
COCCn1c(SC(C)C(=O)Nc2ncc(Cl)cc2Cl)nc2ccccc21 (stereo not drawn),1.41µM*,2µM*,-69.7*,u,u,-3.3%,12.6µM*,-7.3,
Cc1ccc(N(CC(=O)Nc2ccc(Br)c(C)c2)S(=O)(=O)c2cccs2)cc1,4.5%[46.1 µM],u,-16.3,x,-18.0%,x,x,x,
Cc1ccc(OCCn2cc(C(=S)N3CCCC3)c3ccccc32)cc1C,2.82µM*,3.16µM*,-97.9*,u,-17.5%,2.0%,7.94µM*,-2.6,
Cc1c(NC(=O)CSc2nnc3c4ccccc4n(CCc4ccccc4)c3n2)c(=O)n(-c2ccccc2)n1C,0.631µM*,u,-85.1*,u,u,17.0%,8.91µM*,-5.5,
Cc1cc(SC(C)C(=O)Nc2ncc(Cl)cc2Cl)nc2ccccc12 (stereo not drawn),5.8µM*,u,-27.5,u,-22.0%,-14.1%,11.2µM*,-0.8,
O=C(Nc1ccc(NC(=O)C2CC2)cn1)c1ccccc1Cl,u,u,u,u,30.3%,u,35.5µM*,-18.6,
COc1ccc(-c2nc(NC(=O)c3n[nH]c(=O)c4ccccc34)sc2C)cc1,1.03µM*,0.794µM*,-60.4*,u,-9.0%,10.9%,3.98µM*,-5.1,
CCCNC1=C(N(C(C)=O)c2cccc(F)c2)C(=O)c2ccccc2C1=O,u,u,-99.6*,7.94µM*,28.2µM*,-16.5%,u,u,
